Experimental data published in PubChem BioAssay AID1671202 (University of Kansas High Throughput Screening Laboratory, 2021).
Values joined by “and” are separate entries in the source; they are usually repeats but may differ in a detail not shown here. Equal values may be shown once. Screen size: about 190,000 compounds; about 6,900 (3.6%) were called active. What follows is part of a selection rich in actives, with near analogues and random picks from the rest. Values without a mark were called inactive. Rule as the data show it: active = inhibition above about 50%; inactive = the rest.

Biological target: Huntingtin (Homo sapiens) (UniProt P42858)
Assay: mutant huntingtin-calmodulin interaction inhibitors – biochemical, AlphaScreen, primary screen (AID 1671202);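 also: 0% = both proteins with DMSO and 100% = one protein alone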
Settings: AlphaScreen His-mHTT/GST-CaM binding, luminescence; at 15 µM, hits give high values

Sequence of Huntingtin (Homo sapiens) (P42858 whole entry, looked up, stated change not applied): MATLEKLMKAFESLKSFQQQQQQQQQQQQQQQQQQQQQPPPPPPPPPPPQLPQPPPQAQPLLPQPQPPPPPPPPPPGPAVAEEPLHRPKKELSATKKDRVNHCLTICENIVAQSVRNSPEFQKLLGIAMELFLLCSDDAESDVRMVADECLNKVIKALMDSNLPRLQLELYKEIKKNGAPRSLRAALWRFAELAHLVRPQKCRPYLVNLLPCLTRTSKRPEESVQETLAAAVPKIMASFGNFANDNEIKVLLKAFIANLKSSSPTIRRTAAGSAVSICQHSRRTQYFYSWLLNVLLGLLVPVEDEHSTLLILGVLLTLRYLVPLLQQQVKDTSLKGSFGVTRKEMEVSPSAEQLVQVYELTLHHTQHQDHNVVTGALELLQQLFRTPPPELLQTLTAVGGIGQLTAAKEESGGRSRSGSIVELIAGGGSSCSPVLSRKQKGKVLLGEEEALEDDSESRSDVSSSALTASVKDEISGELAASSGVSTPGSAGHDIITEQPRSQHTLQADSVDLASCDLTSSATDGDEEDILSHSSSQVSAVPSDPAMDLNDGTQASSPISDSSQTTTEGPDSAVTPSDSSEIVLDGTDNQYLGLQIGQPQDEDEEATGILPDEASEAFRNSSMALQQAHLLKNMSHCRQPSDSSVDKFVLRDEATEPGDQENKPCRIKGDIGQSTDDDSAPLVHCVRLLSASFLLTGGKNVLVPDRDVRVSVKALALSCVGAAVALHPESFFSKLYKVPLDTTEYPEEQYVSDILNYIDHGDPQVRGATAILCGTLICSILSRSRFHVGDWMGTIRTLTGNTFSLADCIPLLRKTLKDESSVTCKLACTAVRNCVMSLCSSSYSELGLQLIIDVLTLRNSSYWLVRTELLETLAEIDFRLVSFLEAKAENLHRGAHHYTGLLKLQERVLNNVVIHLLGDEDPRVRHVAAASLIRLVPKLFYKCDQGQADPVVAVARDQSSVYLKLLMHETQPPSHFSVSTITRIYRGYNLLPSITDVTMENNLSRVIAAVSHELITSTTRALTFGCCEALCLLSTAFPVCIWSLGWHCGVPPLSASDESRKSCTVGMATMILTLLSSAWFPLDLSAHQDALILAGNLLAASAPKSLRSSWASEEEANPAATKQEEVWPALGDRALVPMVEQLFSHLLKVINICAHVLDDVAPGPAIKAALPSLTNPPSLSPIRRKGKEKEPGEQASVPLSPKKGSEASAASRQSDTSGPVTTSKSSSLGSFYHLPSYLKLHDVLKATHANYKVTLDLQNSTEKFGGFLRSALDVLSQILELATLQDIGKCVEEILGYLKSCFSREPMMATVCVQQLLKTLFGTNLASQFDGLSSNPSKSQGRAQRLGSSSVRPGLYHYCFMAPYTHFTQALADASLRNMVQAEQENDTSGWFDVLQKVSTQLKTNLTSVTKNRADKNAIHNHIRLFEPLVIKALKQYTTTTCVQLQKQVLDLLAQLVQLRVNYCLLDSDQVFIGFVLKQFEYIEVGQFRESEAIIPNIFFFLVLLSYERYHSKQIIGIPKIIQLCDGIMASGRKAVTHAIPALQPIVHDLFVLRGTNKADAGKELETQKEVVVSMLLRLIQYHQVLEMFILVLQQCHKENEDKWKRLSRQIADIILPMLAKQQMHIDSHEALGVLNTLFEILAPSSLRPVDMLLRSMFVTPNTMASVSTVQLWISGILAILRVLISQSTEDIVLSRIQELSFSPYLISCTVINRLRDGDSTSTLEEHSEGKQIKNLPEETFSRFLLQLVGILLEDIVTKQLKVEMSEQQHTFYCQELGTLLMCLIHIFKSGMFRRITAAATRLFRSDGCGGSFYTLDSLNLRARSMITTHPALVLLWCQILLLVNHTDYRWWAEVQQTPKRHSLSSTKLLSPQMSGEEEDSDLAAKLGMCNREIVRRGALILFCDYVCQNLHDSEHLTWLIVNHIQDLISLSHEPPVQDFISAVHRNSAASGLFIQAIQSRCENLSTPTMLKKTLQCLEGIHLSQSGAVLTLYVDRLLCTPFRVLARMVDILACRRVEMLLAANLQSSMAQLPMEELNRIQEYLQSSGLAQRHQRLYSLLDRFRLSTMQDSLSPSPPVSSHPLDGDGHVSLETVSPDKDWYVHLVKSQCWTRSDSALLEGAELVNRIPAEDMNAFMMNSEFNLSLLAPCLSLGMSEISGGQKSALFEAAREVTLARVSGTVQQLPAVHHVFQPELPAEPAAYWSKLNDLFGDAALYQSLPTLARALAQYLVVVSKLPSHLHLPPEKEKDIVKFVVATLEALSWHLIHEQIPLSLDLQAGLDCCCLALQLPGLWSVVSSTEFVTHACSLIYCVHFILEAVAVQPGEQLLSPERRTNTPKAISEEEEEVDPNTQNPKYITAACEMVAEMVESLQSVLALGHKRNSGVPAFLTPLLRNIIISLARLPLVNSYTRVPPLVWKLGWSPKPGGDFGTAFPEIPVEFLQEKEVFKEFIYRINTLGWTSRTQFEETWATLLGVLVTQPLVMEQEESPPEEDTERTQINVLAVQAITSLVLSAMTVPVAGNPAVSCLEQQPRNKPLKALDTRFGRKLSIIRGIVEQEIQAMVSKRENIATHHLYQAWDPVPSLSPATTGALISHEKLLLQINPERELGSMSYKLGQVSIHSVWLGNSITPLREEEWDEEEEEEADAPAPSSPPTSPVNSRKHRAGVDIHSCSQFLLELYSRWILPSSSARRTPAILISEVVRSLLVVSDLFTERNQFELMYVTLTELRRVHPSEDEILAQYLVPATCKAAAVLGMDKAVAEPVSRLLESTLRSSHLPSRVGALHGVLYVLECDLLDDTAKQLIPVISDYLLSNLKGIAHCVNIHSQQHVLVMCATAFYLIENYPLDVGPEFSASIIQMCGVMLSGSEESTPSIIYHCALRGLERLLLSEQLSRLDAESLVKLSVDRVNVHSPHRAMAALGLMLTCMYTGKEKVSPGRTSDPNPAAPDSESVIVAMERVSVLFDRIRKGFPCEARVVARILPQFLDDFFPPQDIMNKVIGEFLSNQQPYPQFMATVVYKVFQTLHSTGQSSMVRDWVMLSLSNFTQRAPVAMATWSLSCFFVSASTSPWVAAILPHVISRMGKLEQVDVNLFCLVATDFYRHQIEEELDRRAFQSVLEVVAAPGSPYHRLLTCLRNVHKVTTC

Question: How did the inhibition turn out when `CCN(Cc1ccccc1)C(=O)c1sc2ccccc2c1Cl` was run?
Answer: -67.9%

Question: Which inhibition does the source give for `O=C(Nc1ccc2c(c1)OCCO2)N1CCCC1c1ccc(Cl)cc1` (stereo not drawn) here?
Answer: 10.2%

Question: How did the inhibition turn out when `Cc1cc(C(=O)NCC(c2cn(C)c3ccccc23)N(C)C)no1` (stereo not drawn) was run?
Answer: 0.7%

Question: How did the inhibition turn out when `COc1cccc(N/C=C(\C#N)c2nc(-c3ccc(Cl)cc3)cs2)c1` was run?
Answer: -2%

Question: Which inhibition does the source give for `O=C(Nc1c2c(nn1-c1ccc(Cl)cc1)CSC2)c1cccc(Br)c1` here?
Answer: 50% (active)

Question: `CCCNc1cc(N2CCCC(CCC(=O)Nc3cccc(C)c3C)C2)ncn1` (stereo not drawn) was tested. Which inhibition did it give?
Answer: -0.7%

Question: How did the inhibition turn out when `COCCN=C1Nc2ccccc2NC12CCCN(C(=O)c1cccc(Cl)c1)C2` (stereo not drawn) was run?
Answer: 65.7% (active)

Question: How did the inhibition turn out when `O=C1c2cccc(N3CCCCC3)c2C(=O)c2cccc(Cl)c21` was run?
Answer: 98% (active)

Question: With `COc1ccccc1N1CCN(Cc2cc(OC)c3c(c2)OCO3)CC1` as the compound, how does the inhibition read?
Answer: 4.1%

Question: With `CCn1cc(CCNC(C)=O)c2cccnc21` as the compound, how does the inhibition read?
Answer: -8.1%

Question: For `O=C1NC(=O)/C(=C/c2ccc(-c3ccccc3[N+](=O)[O-])o2)S1`, which inhibition is on record?
Answer: 37%

Question: For `Cn1nccc1C(=O)N1CCCC1c1cccc(F)c1` (stereo not drawn), which inhibition is on record?
Answer: -3.94%

Question: `Cc1ccc2[nH]cc(CCN3CC(C(=O)N4CCN(c5ccccc5)CC4)CC3=O)c2c1` (stereo not drawn) was tested. Which inhibition did it give?
Answer: 45.4%

Question: How did the inhibition turn out when `CCn1nccc1C(=O)N1CC2CC(NC(=O)c3cccs3)C1C2` (stereo not drawn) was run?
Answer: 1.26%

Question: `O=C(Cc1ccccc1)ON=C1C=CC(=NOC(=O)c2ccccc2)C=C1` was tested. Which inhibition did it give?
Answer: 14%

Question: `CCCNc1cc(N2CCC(CCC(=O)NCc3ccccn3)CC2)ncn1` was tested. Which inhibition did it give?
Answer: 1.6%

Question: With `CN1CCC(=O)N([C@H](CO)Cc2ccccc2)CC1` as the compound, how does the inhibition read?
Answer: -6.6%

Question: For `COc1ccc(C(=O)Nc2ccc(-n3nncc3-c3ccccc3)cc2)cc1`, which inhibition is on record?
Answer: 18%

Question: `O=C1NN=C(c2ccccc2)/C1=C/c1ccc(-c2ccc(Cl)cc2)o1` was tested. Which inhibition did it give?
Answer: 61% (active)

Question: For `COc1cc(/C=C2/C(=O)N(c3ccc(Cl)c(Cl)c3)N=C2C)ccc1O`, which inhibition is on record?
Answer: 79% (active)

Question: Which inhibition does the source give for `COc1ccc(OC)c(NC(=O)N2CCc3cn(CC(C)C)c4cccc(c34)C2)c1` here?
Answer: 69.3% (active)

Question: Which inhibition does the source give for `CCOc1cc(/C=C2\C(=O)NN(c3ccccc3)C2=O)cc(Cl)c1OCC` here?
Answer: 61% (active)

Question: `CCOc1ccc(-c2nn(C)c(C)c2Oc2ccccc2)c(O)c1` was tested. Which inhibition did it give?
Answer: -3.5%

Question: With `CCOC(=O)N1CCN(C(=O)C2CC(c3ccc(F)cc3)=NO2)CC1` (stereo not drawn) as the compound, how does the inhibition read?
Answer: 100% (active)

Question: How did the inhibition turn out when `COC(=O)C1CN(CC(C)C)CCS(=O)(=O)N1Cc1ccc(F)cc1` (stereo not drawn) was run?
Answer: 7.2%

Question: With `Cc1ccc2cc3cc(C(=O)N(C)c4ccc(Br)cc4)oc3nc2c1` as the compound, how does the inhibition read?
Answer: -8%

Question: With `COc1cc2c(cc1OC)C(C(=O)O)C(c1cccc([N+](=O)[O-])c1)N(C)C2=O` (stereo not drawn) as the compound, how does the inhibition read?
Answer: 0%

Question: How did the inhibition turn out when `CCc1ccc(S(=O)(=O)N=C2C=C(Br)C(=O)c3ccccc32)cc1` was run?
Answer: 38%

Question: Which inhibition does the source give for `COc1ccc(C(=O)CSc2nc(N)cc(=O)[nH]2)cc1[N+](=O)[O-]` here?
Answer: 3.7%

Question: How did the inhibition turn out when `COc1ccc(NC(=O)N2CCC(CCOc3ccccc3)CC2)cc1` was run?
Answer: 3.99%

Question: For `CC(C)SCC(=O)Nc1nc(CC(=O)O)cs1`, which inhibition is on record?
Answer: 1.9%

Question: `O=C(c1ccc2c(c1)OCO2)N1CCOCC1` was tested. Which inhibition did it give?
Answer: 1%

Question: Which inhibition does the source give for `CC(=O)N(C)CC(=O)N1N=C(c2ccccc2Cl)CC1c1ccccc1Cl` (stereo not drawn) here?
Answer: 56.2% (active)

Question: For `COc1ccc(C2=NC3(CCN(CC(=O)NCc4ccc(C)cc4)CC3)NC2=O)cc1`, which inhibition is on record?
Answer: 18.4%

Question: How did the inhibition turn out when `COc1ccc(CCNC(=O)COc2ccccc2Br)cc1OC` was run?
Answer: 1.8% and -8.4%

Question: `CC(C)(CCl)C(=O)N1CCN(c2cc(Oc3ccc(F)c(F)c3)ncn2)CC1` was tested. Which inhibition did it give?
Answer: 6.2%

Question: `CCS(=O)(=O)N1CCCC(OCc2nc(CCOC)no2)C1` (stereo not drawn) was tested. Which inhibition did it give?
Answer: -8.91%

Question: How did the inhibition turn out when `COc1cc(C=C2C(=O)c3ccccc3C2=O)ccc1OCc1ccccc1` was run?
Answer: 4%

Question: How did the inhibition turn out when `O=C(Nc1nnc(SCc2ccc(C(F)(F)F)cc2)s1)c1cccs1` was run?
Answer: -13.3%

Question: `COc1nccnc1N1CCC(N(C)C(=O)c2ccoc2)C1` (stereo not drawn) was tested. Which inhibition did it give?
Answer: 1.67%

Question: How did the inhibition turn out when `CC(NC(=O)C1CCN(c2nccn3nc(-c4ccccc4)cc23)CC1)c1ccc(F)cc1` (stereo not drawn) was run?
Answer: -3.07%

Question: With `COc1ccc(C=C2Oc3cc(OC(=O)c4ccc5c(c4)OCO5)ccc3C2=O)c(OC)c1OC` as the compound, how does the inhibition read?
Answer: 3.6%

Question: `CCOc1ccc(C(=O)Nc2cc([N+](=O)[O-])ccc2C)cc1` was tested. Which inhibition did it give?
Answer: -0.3%

Question: Which inhibition does the source give for `Cc1ccccc1N1CCN(C(=O)Cc2cn(C)c3ncccc23)CC1` here?
Answer: 10.1%

Question: For `Cc1ccccc1CNC(=O)CCC1CCCN(C(=O)Nc2ccccc2F)C1` (stereo not drawn), which inhibition is on record?
Answer: -0.96%

Question: Which inhibition does the source give for `COc1ccc(C2CC(C(F)(F)F)n3ncc(C(=O)Nc4ccc(C)c(C)c4)c3N2)cc1OC` (stereo not drawn) here?
Answer: 53% (active)

Question: `CCCCOc1ccc(NC(=O)N(Cc2ccccn2)Cc2ccco2)cc1` was tested. Which inhibition did it give?
Answer: -0.5%

Question: How did the inhibition turn out when `CCCC(O)=C1C(=O)CC(C)(C)CC1=Nc1cccc([N+](=O)[O-])c1` was run?
Answer: -1.5%

Question: `Nc1nc(-c2cc3cc(Br)cc(Br)c3oc2=O)cs1` was tested. Which inhibition did it give?
Answer: -7%

Question: For `CC(C)=CCOc1ccc2cc(-c3ccccc3)c(=O)oc2c1`, which inhibition is on record?
Answer: -45.3%

Question: For `Cn1nc(COc2ccccc2)c2c1CCN(C(=O)c1ccoc1)C2`, which inhibition is on record?
Answer: 3.9%

Question: With `COc1cc2c(cc1NC(=O)c1ccc(OC)c(OC)c1OC)oc1ccccc12` as the compound, how does the inhibition read?
Answer: -2.6%

Question: With `COc1cc(OC)c(OC)cc1/C=C1/CC/C(=C\c2cc(OC)c(OC)cc2OC)C1=O` as the compound, how does the inhibition read?
Answer: 23%

Question: How did the inhibition turn out when `Cc1ccc(C(=O)COc2ccccc2Cl)cc1C` was run?
Answer: -114%

Question: For `CC(=O)NC(c1ccccc1)c1ccc2cccnc2c1O` (stereo not drawn), which inhibition is on record?
Answer: 100% (active)

Question: How did the inhibition turn out when `CCOC(=O)C1CCc2sc(NC(=O)Cn3nc(C)cc3C)nc21` (stereo not drawn) was run?
Answer: -9.9%

Question: How did the inhibition turn out when `COCCCNC(=O)c1c(NC(=O)c2ccccc2Cl)sc2c1CCCC2` was run?
Answer: -17.4%

Question: `N#C/C(=C\C=C\c1ccccc1)c1nc2ccccc2[nH]1` was tested. Which inhibition did it give?
Answer: 75% (active) and 58% (active)

Question: Which inhibition does the source give for `Nc1ncnc(N2CCN(c3ccccc3)CC2)c1[N+](=O)[O-]` here?
Answer: 7%

Question: With `CC(C)NC(=O)c1cn(-c2ccc(F)cc2)nn1` as the compound, how does the inhibition read?
Answer: 3.4%

Question: For `Cc1ccccc1-c1noc(C2CCCN2C(=O)NCc2ccc(F)cc2)n1` (stereo not drawn), which inhibition is on record?
Answer: 68.5% (active)

Question: With `COc1ccc(C2=NN3C(C2)c2ccccc2OC3c2cccc([N+](=O)[O-])c2)cc1` (stereo not drawn) as the compound, how does the inhibition read?
Answer: 10%

Question: How did the inhibition turn out when `COc1ccc(NC(=O)N2CCc3[nH]cnc3C2c2ccccc2)cc1OC` (stereo not drawn) was run?
Answer: 3.67%

Question: How did the inhibition turn out when `COc1ccc(N2CCN(CC(O)COc3ccc(C(C)=O)cc3)CC2)cc1` (stereo not drawn) was run?
Answer: 3.7%

Question: For `CCOc1cc(C=C2C(=O)OC(C)(c3ccccc3)OC2=O)ccc1O` (stereo not drawn), which inhibition is on record?
Answer: 7%

Question: For `O=C(CC1CCCCC1)N1CCC(COc2ccc(C(=O)N3CCCCC3)cc2)CC1`, which inhibition is on record?
Answer: -1.76%

Question: Which inhibition does the source give for `COc1ccc(Cl)cc1C(=O)N1CCn2c(C)nnc2C1` here?
Answer: -9.2%

Question: With `CCn1cc2c3c(cccc31)CN(C(=O)c1ccc(OC)cc1)CC2` as the compound, how does the inhibition read?
Answer: 44.1%

Question: Which inhibition does the source give for `N#C/C(=C\c1cn[nH]c1-c1cccs1)c1nc2ccccc2[nH]1` here?
Answer: 37%

Question: Which inhibition does the source give for `CCN(CC)CCNC(=O)c1cn(C2CCCCC2)c(=O)c2c1c1ccccc1n2C` here?
Answer: 6%

Question: Which inhibition does the source give for `O=C(Nc1ccc(N2CCN(C3CCCC3)C2=O)nc1)c1cc(F)cc(F)c1` here?
Answer: -7.5%

Question: Which inhibition does the source give for `O=C1/C(=C/c2ccc([N+](=O)[O-])cc2)C=C(c2ccccc2)N1c1cccc([N+](=O)[O-])c1` here?
Answer: 28%

Question: For `COc1cc(C2NC(C(=O)O)CS2)ccc1O` (stereo not drawn), which inhibition is on record?
Answer: -7%

Question: For `COc1ccccc1C1=NN(C(=O)CN2CCCCC2)C(c2ccc(C)cc2)C1` (stereo not drawn), which inhibition is on record?
Answer: 8.3%

Question: Which inhibition does the source give for `O=C(c1ccco1)N1CCN(c2ccc([N+](=O)[O-])cc2)CC1` here?
Answer: 0.2%

Question: `COc1cccc(NC(=O)C2(c3ccccc3)CCOCC2)c1` was tested. Which inhibition did it give?
Answer: 1.7%

Question: Which inhibition does the source give for `CCOC(=O)Nc1ccc2c(c1)CN(C(=O)c1cccs1)CC2` here?
Answer: 2.5%

Question: Which inhibition does the source give for `Cc1ccc(N=Cc2ccc(Cl)cc2Cl)c(O)c1` here?
Answer: 12%

Question: How did the inhibition turn out when `CCCCC[C@H](C)N1C[C@@H](COCc2ccccc2)Oc2cc(N3CC[C@@H](N(C)C)C3)ccc2S1(=O)=O` was run?
Answer: 100% (active)

Question: For `CCOc1ccccc1C(=O)NCc1ccc2c(c1)cc(C)n2C`, which inhibition is on record?
Answer: 38.2%

Question: Which inhibition does the source give for `Cc1ccc(S(=O)(=O)Nc2cc(S(=O)(=O)O)c(N)c3c2C(=N)c2ccccc2C3=O)cc1` here?
Answer: 94% (active)

Question: With `O=C1OC(c2ccc(Cl)cc2Cl)=N/C1=C\c1ccc(F)cc1` as the compound, how does the inhibition read?
Answer: 2%

Question: How did the inhibition turn out when `CN(C(=O)Cc1c[nH]c2ccccc12)C1(C(=O)NC2CCCCC2)CCCCC1` was run?
Answer: 6%

Question: With `Cc1nn2cc(-n3cc([N+](=O)[O-])cn3)cnc2c1[N+](=O)[O-]` as the compound, how does the inhibition read?
Answer: -2.97%

Question: Which inhibition does the source give for `O=C(CSc1ccc(C(F)(F)F)cc1[N+](=O)[O-])Nc1ccccc1Cl` here?
Answer: 8%

Question: For `O=C1C2C(C(=O)N1c1ccccc1[N+](=O)[O-])C1C=CC2C12CC2` (stereo not drawn), which inhibition is on record?
Answer: 3%

Question: How did the inhibition turn out when `Cc1cc(C)c(Cc2c(C)nc3c(C(=O)NC4CCCC4)cnn3c2C)c(C)c1` was run?
Answer: -6%

Question: With `COc1cccc(N2CCN(C(=O)c3ccc(Cl)cc3Cl)C(C)C2=O)c1` (stereo not drawn) as the compound, how does the inhibition read?
Answer: 3.4%

Question: `CC1CCCN(C(=O)c2ccc(-c3ccsc3)nc2)C1` (stereo not drawn) was tested. Which inhibition did it give?
Answer: -3.7%

Question: Which inhibition does the source give for `Oc1ccc(Cl)cc1C1CC(c2ccccc2)=NC2(CCNCC2)N1` (stereo not drawn) here?
Answer: 7.96%

Question: `COc1cc(OC)c(C2Oc3ccccc3C3CC(c4cccs4)=NN32)cc1OC` (stereo not drawn) was tested. Which inhibition did it give?
Answer: 52% (active)

Question: For `CC(=O)N1c2ccccc2NC2=C(C(=O)CC(C)(C)C2)C1c1ccc(N(C)C)cc1` (stereo not drawn), which inhibition is on record?
Answer: 29.3%

Question: For `CC12C=CC(O1)C1C(=O)N(c3ccc(Cl)c(C(=O)O)c3)C(=O)C12` (stereo not drawn), which inhibition is on record?
Answer: -2%
